Reference: PubChem BioAssay
Unmarked numbers belong to inactive results. A call without a number means that no potency is given here. For some of these results: Potency and affinity values are given separately. The source made the active and inactive calls. Unless noted, the rule behind the calls is not given here.

Experiments:
[1] = antimalarial activity against Dd2 strain (AID 2302;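 active = growth inhibition above 50% at the single 2 µM test dose, taken to imply half-maximal potency below 2 µM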); conditions: P. falciparum Dd2 in RBCs, LDH growth readout, 72 h; at 2 µM; hits give high values
[2] = human hepatoma cell viability loss – ATP luminescence, cytotoxicity control for P. falciparum antimalarial project, primary screen (AID 2303;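 active = inhibition above 50%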); conditions: HepG2 viability, 24-48 h, at 10 µM, hits give high values
[3] = molecular target: L-lactate dehydrogenase (Plasmodium falciparum (isolate CDC / Honduras)) (UniProt Q27743); test: PfLDH activity inhibition – cell lysate, 3D7 strain, counter-screen for P. falciparum growth inhibition project (AID 2304); conditions: P. falciparum 3D7 crude extract, LDH APAD/NBT absorbance; at 2 µM; hits give high values
L-lactate dehydrogenase (Plasmodium falciparum (isolate CDC / Honduras)), sequence (Q27743 whole entry, looked up): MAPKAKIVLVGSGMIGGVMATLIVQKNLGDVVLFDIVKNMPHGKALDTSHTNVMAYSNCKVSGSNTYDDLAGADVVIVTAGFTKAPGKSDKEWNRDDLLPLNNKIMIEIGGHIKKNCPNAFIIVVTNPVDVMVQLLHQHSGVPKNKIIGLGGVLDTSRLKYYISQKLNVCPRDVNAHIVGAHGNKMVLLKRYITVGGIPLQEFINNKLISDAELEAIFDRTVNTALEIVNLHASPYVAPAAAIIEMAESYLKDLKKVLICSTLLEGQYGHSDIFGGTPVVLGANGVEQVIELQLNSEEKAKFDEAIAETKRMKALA

[4] = inhibition of 3D7 malaria parasite growth – strain 3D7 (AID 2306); conditions: P. falciparum 3D7 erythrocytic growth, LDH absorbance, 72 h; at 2 µM; hits give high values
[5] = molecular target: Calcium-dependent protein kinase 1 (Plasmodium falciparum (isolate 3D7)) (UniProt P62344); test: PfCDPK1 kinase inhibitors, biochemical, TCAMS library (AID 1159585; cut-off not given, nearly all actives have IC50 up to about 0.98 µM;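 note: inhibitors leave more ATP so luminescence rises with inhibition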); conditions: recombinant PfCDPK1, Kinase-Glo ATP depletion luminescence
Calcium-dependent protein kinase 1 (Plasmodium falciparum (isolate 3D7)), sequence (P62344 whole entry, looked up): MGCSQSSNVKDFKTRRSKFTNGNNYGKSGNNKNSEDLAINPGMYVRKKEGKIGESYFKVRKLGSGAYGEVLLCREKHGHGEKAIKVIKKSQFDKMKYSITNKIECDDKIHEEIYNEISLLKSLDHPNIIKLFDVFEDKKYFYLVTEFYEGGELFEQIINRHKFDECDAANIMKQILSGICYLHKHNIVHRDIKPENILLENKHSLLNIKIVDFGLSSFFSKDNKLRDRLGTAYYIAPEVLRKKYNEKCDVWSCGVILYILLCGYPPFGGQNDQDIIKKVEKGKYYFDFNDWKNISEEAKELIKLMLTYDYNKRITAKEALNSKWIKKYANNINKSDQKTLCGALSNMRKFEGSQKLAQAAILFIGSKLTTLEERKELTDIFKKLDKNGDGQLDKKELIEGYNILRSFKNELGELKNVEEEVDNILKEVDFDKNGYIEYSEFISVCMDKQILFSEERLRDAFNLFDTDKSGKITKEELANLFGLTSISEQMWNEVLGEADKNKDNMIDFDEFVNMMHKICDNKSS

[6] = molecular target: Plasmodium falciparum protein kinase 6 (PK6, PF3D7_1337100) (UniProt Q8IDW1); test: PfPK6 kinase inhibitors, biochemical, TCAMS library (AID 1159586); conditions: recombinant PfPK6, Kinase-Glo ATP depletion luminescence
Plasmodium falciparum protein kinase 6 (PK6, PF3D7_1337100), sequence (Q8IDW1 1-305): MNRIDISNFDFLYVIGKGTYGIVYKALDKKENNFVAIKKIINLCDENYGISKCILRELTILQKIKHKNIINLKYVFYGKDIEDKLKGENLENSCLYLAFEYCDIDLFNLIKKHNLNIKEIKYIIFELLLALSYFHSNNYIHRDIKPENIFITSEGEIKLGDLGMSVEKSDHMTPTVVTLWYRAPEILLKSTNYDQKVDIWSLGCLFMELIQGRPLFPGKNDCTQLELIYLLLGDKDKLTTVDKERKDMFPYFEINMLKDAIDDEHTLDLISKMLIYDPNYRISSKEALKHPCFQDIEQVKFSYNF

[7] = molecular target: Protein kinase 7 (PK7), Plasmodium falciparum 3D7 (PF3D7_0213400) (UniProt Q7YTF7); test: inhibition of Plasmodium PK7 catalytic activity – biochemical, TCAMS antimalarial set, Kinase-Glo luminescence (AID 1159587); conditions: recombinant PfPK7, Kinase-Glo ATP depletion luminescence
Protein kinase 7 (PK7), Plasmodium falciparum 3D7 (PF3D7_0213400), sequence (Q7YTF7 1-343): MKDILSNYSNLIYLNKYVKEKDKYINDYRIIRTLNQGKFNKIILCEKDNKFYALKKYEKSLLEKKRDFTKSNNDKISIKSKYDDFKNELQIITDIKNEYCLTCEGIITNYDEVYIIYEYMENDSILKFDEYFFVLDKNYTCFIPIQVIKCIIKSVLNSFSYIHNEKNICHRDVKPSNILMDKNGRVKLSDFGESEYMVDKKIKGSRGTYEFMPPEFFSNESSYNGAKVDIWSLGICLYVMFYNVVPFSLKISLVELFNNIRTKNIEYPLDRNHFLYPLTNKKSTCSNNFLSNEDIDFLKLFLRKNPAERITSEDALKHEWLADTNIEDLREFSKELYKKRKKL

[8] = molecular target: Calcium-dependent protein kinase 4 (Plasmodium falciparum (isolate 3D7)) (UniProt Q8IBS5); test: PfCDPK4 kinase inhibitors, biochemical, TCAMS library (AID 1159588; cut-off not given, nearly all actives have IC50 up to about 0.91 µM); conditions: recombinant PfCDPK4, Kinase-Glo ATP depletion luminescence
Calcium-dependent protein kinase 4 (Plasmodium falciparum (isolate 3D7)), sequence (Q8IBS5 whole entry, looked up): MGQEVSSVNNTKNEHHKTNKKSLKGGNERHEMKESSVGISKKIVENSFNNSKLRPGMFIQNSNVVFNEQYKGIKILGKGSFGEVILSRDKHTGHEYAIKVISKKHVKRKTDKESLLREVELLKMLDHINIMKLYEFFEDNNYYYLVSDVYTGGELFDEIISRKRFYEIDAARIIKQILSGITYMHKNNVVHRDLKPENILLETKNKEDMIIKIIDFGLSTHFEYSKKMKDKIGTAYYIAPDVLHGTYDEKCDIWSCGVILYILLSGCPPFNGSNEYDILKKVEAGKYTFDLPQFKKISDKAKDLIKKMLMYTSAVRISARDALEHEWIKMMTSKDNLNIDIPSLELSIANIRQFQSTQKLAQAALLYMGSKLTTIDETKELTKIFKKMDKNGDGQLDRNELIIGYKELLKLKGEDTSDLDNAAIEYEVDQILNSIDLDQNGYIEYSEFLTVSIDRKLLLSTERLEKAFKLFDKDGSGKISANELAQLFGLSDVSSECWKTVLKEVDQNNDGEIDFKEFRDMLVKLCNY

COc1cc2ccccc2c(OC)c1CNCCCCCCNCc1c(OC)cc2ccccc2c1OC
growth inhibition [1]: 91% (active)
inhibition [2]: 100% (active)
inhibition [3]: 0%
growth inhibition [4]: 93% (active)
outcome [5]: inactive
outcome [6]: inactive
outcome [7]: inactive
outcome [8]: inactive

Nc1nc2c(ncn2OC[C@H](CO)OCP(=O)(O)O)c(=O)[nH]1
growth inhibition [1]: 61% (active)
inhibition [2]: 5%
inhibition [3]: -4%
growth inhibition [4]: 94% (active)
outcome [5]: inactive
outcome [6]: inactive
outcome [7]: inactive
outcome [8]: inactive

COc1cc(OC)cc(-c2nn(-c3ccc([N+](=O)[O-])cc3C#N)c(=S)n2Cc2ccco2)c1
growth inhibition [1]: 100% (active)
inhibition [2]: 11%
inhibition [3]: -6%
growth inhibition [4]: 100% (active)
outcome [5]: inactive
outcome [6]: inactive
outcome [7]: inactive
outcome [8]: inactive

COc1ccccc1CNC(=O)CCn1c(=O)[nH]c2ccsc2c1=O
growth inhibition [1]: 75% (active)
inhibition [2]: -5%
inhibition [3]: -7%
growth inhibition [4]: 85% (active)
outcome [5]: inactive
outcome [6]: inactive
outcome [7]: inactive
outcome [8]: inactive

C=CCOC(=O)N1CCC(CNCc2cccc(-c3cccc(-c4nc5ccc(F)cc5[nH]4)c3)c2)C1 (centres undefined)
growth inhibition [1]: 49%
inhibition [2]: 20%
inhibition [3]: 0%
growth inhibition [4]: 102% (active)
outcome [5]: inactive
outcome [6]: inactive
outcome [7]: inactive
outcome [8]: inactive

CN(Cc1ccc(-c2ccc(C(F)(F)F)cc2)cc1)C(=O)Cn1c(CCc2cccc(F)c2F)cc(=O)c2ccc(OCC3CCCN3C)cc21 (centres undefined)
growth inhibition [1]: 37%
inhibition [2]: 100% (active)
inhibition [3]: -6%
growth inhibition [4]: 87% (active)
outcome [5]: inactive
outcome [6]: inactive
outcome [7]: inactive
outcome [8]: inactive

CN1CCC(C(=O)Nc2ccc(-c3cccc(-c4nc5ccc(F)cc5[nH]4)c3)cc2)CC1
growth inhibition [1]: 5%
inhibition [2]: 19%
inhibition [3]: 5%
growth inhibition [4]: 101% (active)
outcome [5]: inactive
outcome [6]: inactive
outcome [7]: inactive
outcome [8]: inactive

Cc1nc(Nc2ccc(F)cc2)nc(N2CCc3cc(O)ccc3C2C)c1C (centres undefined)
growth inhibition [1]: 97% (active)
inhibition [2]: -5%
inhibition [3]: -6%
growth inhibition [4]: 99% (active)
outcome [5]: inactive
outcome [6]: inactive
outcome [7]: inactive
outcome [8]: inactive

Oc1ccc(CC2CCCN(c3nc(NCCCOc4ccccc4-c4ccccc4)nc(N4CCNCC4)n3)C2)cc1 (centres undefined)
growth inhibition [1]: 77% (active)
inhibition [2]: 56% (active)
inhibition [3]: -4%
growth inhibition [4]: 95% (active)
outcome [5]: inactive
outcome [6]: inactive
outcome [7]: inactive
outcome [8]: inactive

Nc1cccc(CNCc2ccc(-c3ccc(-c4nc5ccc(F)cc5[nH]4)s3)cc2)c1
growth inhibition [1]: 93% (active)
inhibition [2]: 12%
inhibition [3]: 1%
growth inhibition [4]: 102% (active)
outcome [5]: inactive
outcome [6]: inactive
outcome [7]: inactive
outcome [8]: inactive

CCC(C)(C)c1ccc(N2C(N)=NC(N)=NC2(C)C)cc1
growth inhibition [1]: 4%
inhibition [2]: 40%
inhibition [3]: -1%
growth inhibition [4]: 91% (active)
outcome [5]: inactive
outcome [6]: inactive
outcome [7]: inactive
outcome [8]: inactive

O=C(Nc1ccc(N2CCCN(Cc3cccc(F)c3)CC2)cc1)c1cccs1
growth inhibition [1]: 96% (active)
inhibition [2]: 2%
inhibition [3]: 0%
growth inhibition [4]: 96% (active)
outcome [5]: inactive
outcome [6]: inactive
outcome [7]: inactive
outcome [8]: inactive

O=C(Nc1ccc(Cl)c(Cl)c1)Nc1ccc2nccc(N3CCNCC3)c2c1
growth inhibition [1]: 62% (active)
inhibition [2]: 18%
inhibition [3]: -6%
growth inhibition [4]: 99% (active)
outcome [5]: inactive
outcome [6]: inactive
outcome [7]: inactive
outcome [8]: inactive

Cc1noc(C)c1-c1ccc2c(Nc3nccc4ccccc34)c(C(N)=O)cnc2c1
growth inhibition [1]: 99% (active)
inhibition [2]: 100% (active)
inhibition [3]: 1%
growth inhibition [4]: 100% (active)
outcome [5]: inactive
outcome [6]: inactive
outcome [7]: inactive
outcome [8]: inactive

c1ccc(C2CCC(N3CCC(N4CCCC4)CC3)CC2)cc1 (centres undefined)
growth inhibition [1]: 46%
inhibition [2]: 9%
inhibition [3]: -2%
growth inhibition [4]: 102% (active)
outcome [5]: inactive
outcome [6]: inactive
outcome [7]: inactive
outcome [8]: inactive

CS(=O)(=O)NCCCNCc1ccc(-c2ccc(-c3nc4ccc(C(F)(F)F)cc4[nH]3)cc2)cc1
growth inhibition [1]: 83% (active)
inhibition [2]: 25%
inhibition [3]: 1%
growth inhibition [4]: 100% (active)
outcome [5]: inactive
outcome [6]: inactive
outcome [7]: inactive
outcome [8]: inactive

O=C(NC1CCN(c2ccnc3ccccc23)C1)c1ccc(OC(F)(F)F)cc1 (centres undefined)
growth inhibition [1]: 68% (active)
inhibition [2]: 35%
inhibition [3]: -4%
growth inhibition [4]: 89% (active)
outcome [5]: inactive
outcome [6]: inactive
outcome [7]: inactive
outcome [8]: inactive

Cc1cc(NN=Cc2ccc(F)cc2)c2ccc(C(F)(F)F)cc2n1
growth inhibition [1]: 24%
inhibition [2]: 4%
inhibition [3]: -2%
growth inhibition [4]: 95% (active)
outcome [5]: inactive
outcome [6]: inactive
outcome [7]: inactive
outcome [8]: inactive

CC(=O)Nc1ccc(C(=O)Nc2ccc(-c3cccc(-c4nc5ccc(F)cc5[nH]4)c3)cc2)cn1
growth inhibition [1]: 84% (active)
inhibition [2]: 13%
inhibition [3]: -2%
growth inhibition [4]: 100% (active)
outcome [5]: inactive
outcome [6]: inactive
outcome [7]: inactive
outcome [8]: inactive

Cc1ccc(S(=O)(=O)N(C)c2ccccc2C(=O)Nc2ccccc2Oc2ccccc2)cc1
growth inhibition [1]: 90% (active)
inhibition [2]: 5%
inhibition [3]: 3%
growth inhibition [4]: 98% (active)
outcome [5]: inactive
outcome [6]: inactive
outcome [7]: inactive
outcome [8]: inactive

O=C(/C=C/c1ccc(Cl)c(Cl)c1)NCCCCCCN1CCN(C(=O)Nc2ccc(C(F)(F)F)cc2)CC1
growth inhibition [1]: 44%
inhibition [2]: 42%
inhibition [3]: -1%
growth inhibition [4]: 100% (active)
outcome [5]: inactive
outcome [6]: inactive
outcome [7]: inactive
outcome [8]: inactive

COc1ccc2ncc(Cl)c(NCC3(O)CCC(NCc4ccc5c(n4)NC(=O)CS5)CC3)c2n1 (centres undefined)
growth inhibition [1]: 31%
inhibition [2]: 39%
inhibition [3]: -3%
growth inhibition [4]: 96% (active)
outcome [5]: inactive
outcome [6]: inactive
outcome [7]: inactive
outcome [8]: inactive

Clc1cccc(CNc2nc(NCCc3cnc[nH]3)nc(NC3CCCCC3)n2)c1
growth inhibition [1]: 0%
inhibition [2]: 17%
inhibition [3]: 5%
growth inhibition [4]: 98% (active)
outcome [5]: inactive
outcome [6]: inactive
outcome [7]: inactive
outcome [8]: inactive

CS(=O)(=O)NCCCNCc1ccc(-c2cccc(-c3nc4ccc(F)cc4[nH]3)c2)cc1
growth inhibition [1]: 1%
inhibition [2]: 15%
inhibition [3]: 5%
growth inhibition [4]: 98% (active)
outcome [5]: inactive
outcome [6]: inactive
outcome [7]: inactive
outcome [8]: inactive

Cc1ccc(S(=O)(=O)N2CCN(C(=O)c3cc(-c4cccs4)[nH]n3)CC2)c(C)c1
growth inhibition [1]: 81% (active)
inhibition [2]: -1%
inhibition [3]: -1%
growth inhibition [4]: 85% (active)
outcome [5]: inactive
outcome [6]: inactive
outcome [7]: inactive
outcome [8]: inactive

Cc1[nH]c(C)c(-c2ccc(OCc3cc(F)cc(F)c3)nc2)c(=O)c1Cl
growth inhibition [1]: 97% (active)
inhibition [2]: 20%
inhibition [3]: -6%
growth inhibition [4]: 97% (active)
outcome [5]: inactive
outcome [6]: inactive
outcome [7]: inactive
outcome [8]: inactive

O=C(NCCCN1CCCC1=O)c1cnc(N2CCC(Oc3ccccc3)CC2)c(Cl)c1
growth inhibition [1]: 93% (active)
inhibition [2]: 7%
inhibition [3]: -2%
growth inhibition [4]: 97% (active)
outcome [5]: inactive
outcome [6]: inactive
outcome [7]: inactive
outcome [8]: inactive

COc1cc2c(cc1S(=O)(=O)c1ccc(NC(=O)c3ccc4ccccc4c3)cc1)CCN(C)CC2
growth inhibition [1]: 28%
inhibition [2]: 2%
inhibition [3]: -4%
growth inhibition [4]: 99% (active)
outcome [5]: inactive
outcome [6]: inactive
outcome [7]: inactive
outcome [8]: inactive

NC(N)=Nc1ccc(NC(=O)Nc2ccc(N=C(N)N)cc2)cc1
growth inhibition [1]: 74% (active)
inhibition [2]: -5%
inhibition [3]: 1%
growth inhibition [4]: 85% (active)
outcome [5]: inactive
outcome [6]: inactive
outcome [7]: inactive
outcome [8]: inactive

O=C(Nc1ccccc1Cc1ccccc1)c1ccccc1[N+](=O)[O-]
growth inhibition [1]: 59% (active)
inhibition [2]: -6%
inhibition [3]: 3%
growth inhibition [4]: 98% (active)
outcome [5]: inactive
outcome [6]: inactive
outcome [7]: inactive
outcome [8]: inactive

O=C(c1ccc2ccccc2n1)N1CCCc2cc(Br)ccc21
growth inhibition [1]: 74% (active)
inhibition [2]: 19%
inhibition [3]: -3%
growth inhibition [4]: 97% (active)
outcome [5]: inactive
outcome [6]: inactive
outcome [7]: inactive
outcome [8]: inactive

CC(=O)Nc1ccc(C(=O)Nc2ccc(-c3cccc(-c4nc5ccc(C(F)(F)F)cc5[nH]4)c3)cc2)cn1
growth inhibition [1]: 98% (active)
inhibition [2]: 29%
inhibition [3]: -2%
growth inhibition [4]: 102% (active)
outcome [5]: inactive
outcome [6]: inactive
outcome [7]: inactive
outcome [8]: inactive

CN1CCN(c2ccnc3ccc(NC(=O)Nc4ccc(-c5ccncc5)c(C#N)c4)cc23)CC1
growth inhibition [1]: 99% (active)
inhibition [2]: 32%
inhibition [3]: -3%
growth inhibition [4]: 101% (active)
outcome [5]: inactive
outcome [6]: inactive
outcome [7]: inactive
outcome [8]: inactive

COc1cc(C(=O)Nc2cccc(-c3nc4ccccc4[nH]3)c2)ccc1OC(C)=O
growth inhibition [1]: 37%
inhibition [2]: 16%
inhibition [3]: -4%
growth inhibition [4]: 83% (active)
outcome [5]: inactive
outcome [6]: inactive
outcome [7]: inactive
outcome [8]: inactive

CC(C)NCc1cc(Nc2ccnc3cc(Cl)ccc23)ccc1O
growth inhibition [1]: 100% (active)
inhibition [2]: 27%
inhibition [3]: 6%
growth inhibition [4]: 102% (active)
outcome [5]: inactive
outcome [6]: inactive
outcome [7]: inactive
outcome [8]: inactive

Cn1cncc1C(=O)Nc1cccc(-c2ccc(-c3nc4ccccc4[nH]3)s2)c1
growth inhibition [1]: 25%
inhibition [2]: -3%
inhibition [3]: -3%
growth inhibition [4]: 102% (active)
outcome [5]: inactive
outcome [6]: inactive
outcome [7]: inactive
outcome [8]: inactive

COc1ccc(NC(=O)[C@H](CC(C)C)Nc2cc(C)nc(Nc3ccccc3)n2)cc1
growth inhibition [1]: 92% (active)
inhibition [2]: 25%
inhibition [3]: -1%
growth inhibition [4]: 101% (active)
outcome [5]: inactive
outcome [6]: inactive
outcome [7]: inactive
outcome [8]: inactive

Cc1cnc(CS(=O)c2nc3ccc(C(F)(F)F)cc3[nH]2)cc1OCc1ccccc1 (centres undefined)
growth inhibition [1]: 76% (active)
inhibition [2]: -7%
inhibition [3]: -2%
growth inhibition [4]: 93% (active)
outcome [5]: inactive
outcome [6]: inactive
outcome [7]: inactive
outcome [8]: inactive
